Among the data in ChEMBL document CHEMBL4513141, “CO-ADD screening of NIH (USA) - Clinical Collection” (2021) are Inhibition values, retold here.

Results with a measured potency or affinity are listed apart.

The first test deals with Klebsiella pneumoniae. To be noted: Concentration 20 uM; ASSAY_TEST Inhibition of Bacterial Growth; detection method Absorption (OD600); MEDIA CAMHB; plate type 384well; NBS; CORNING #3640; time 18 hr.
A word on the Inhibition: it is the drop in the measured response relative to a control, in per cent. As for `Cc1ncc([N+](=O)[O-])n1CC(C)O` (stereo unspecified) [SECNIDAZOLE], the Inhibition is 8.29%. On the same count and under the same terms, the figure for `CN1C(=O)CC[C@H]1c1cccnc1` [COTININE] is 5.32%. In the case of `Oc1ccc(/C=C/c2cc(O)cc(O)c2)cc1` [RESVERATROL], the Inhibition came out at 12.99%.

The test system of a further test is Candida albicans. Conditions: 20 µM.
Regarding `COC(=O)C1=C(C)NC(C)=C(C(=O)O[C@@H]2CCCN(Cc3ccccc3)C2)[C@@H]1c1cccc([N+](=O)[O-])c1.Cl`, the Inhibition stood at 3.91%. Same read-out and setting: under `COc1ccccc1N1CCN(CC(O)COc2cccc3ccccc23)CC1` (stereo unspecified) [NAFTOPIDIL] stands 2.55%; under `Cl.O.O=C1N(c2ccccc2)c2ccccc2C1(Cc1ccncc1)Cc1ccncc1`, 3.32%; under `COc1cc(C[C@@H](CO)[C@H](CO)Cc2ccc(O)c(OC)c2)ccc1O` [(+)-SECOISOLARICIRESINOL], 4.22%.

Consider `CC(C)(C(=O)c1cccnc1)c1cccnc1` [METYRAPONE], for which the Inhibition was 2.49%.

For `N#Cc1ccc(C(c2ccc(C#N)cc2)n2cncn2)cc1` [LETROZOLE], the Inhibition is 2.89%. Turning to `COc1ccc(C(=O)NCc2ccc(OCCN(C)C)cc2)cc1OC.Cl`, the Inhibition worked out at 4.71%. Same read-out and setting: under `CN1CCC(=C2c3ccccc3C=Cc3ccccc32)CC1.Cl` [CYPROHEPTADINE HYDROCHLORIDE] stands 3.56%.

With `CC(Cc1ccccc1)(NC(=O)CN)c1ccccc1.Cl` (stereo unspecified) [REMACEMIDE HYDROCHLORIDE], the Inhibition is 4.18%. Take `CC(=O)C1(O)CCC2C3CC(C)C4=CC(=O)C=CC4(C)C3(F)C(O)CC21C` (stereo unspecified): the Inhibition was 2.21%.

Regarding `CC1(C)C[C@@H]1C(=O)N/C(=C\CCCCSC[C@H](N)C(=O)O)C(=O)[O-].[Na+]` [CILASTATIN SODIUM], the Inhibition was 5.18%. For `CCOC(=O)[C@H](CCc1ccccc1)N[C@H]1CCc2ccccc2N(CC(=O)O)C1=O.Cl` [BENAZEPRIL HYDROCHLORIDE], the Inhibition was determined as 3.12%. Take `COc1cc(C)c(/C=C/C(C)=C/C=C/C(C)=C/C(=O)O)c(C)c1C` [ACITRETIN]: the Inhibition was found to be 3.07%. Same read-out and setting: the figure for `COc1cc(N)c(Cl)cc1C(=O)N[C@@H]1CCN(CCCOc2ccc(F)cc2)C[C@@H]1OC.O` [(R,S)-CISAPRIDE MONOHYDRATE] is 1.98%; for `Cl.O.O=C(c1ccc(F)cc1)C1CCN(CCn2c(=S)[nH]c3ccccc3c2=O)CC1` it is 3.36%; for `COC1=CC(=O)C[C@@H](C)[C@]12Oc1c(Cl)c(OC)cc(OC)c1C2=O` [GRISEOFULVIN] it is 3.42%. For `Cc1onc(-c2ccccc2)c1-c1ccc(S(N)(=O)=O)cc1` [VALDECOXIB], the Inhibition amounted to 1.13%. Still for that read-out and setting: under `Cl.Nc1c2c(nc3ccccc13)CCCC2` [TACRINE HYDROCHLORIDE] stands 1.65%; under `O=c1c(-c2ccccc2)c1-c1ccccc1` [DIPHENCYPRONE], 5.88%; under `CC(=O)[C@@]1(O)CC[C@H]2[C@@H]3C[C@H](C)C4=CC(=O)CC[C@]4(C)[C@H]3CC[C@@]21C`, 2.87%.

On to `CCCN[C@H]1CCc2nc(N)sc2C1` [PRAMIPEXOLE], for which the Inhibition turned out to be 5.21%. The same measure, in the same setting: the figure for `CN1CCc2cc(Cl)c(O)cc2[C@@H](c2ccccc2)C1.Cl` is 1.81%; for `O=C(O)COCCN1CCN(C(c2ccccc2)c2ccc(Cl)cc2)CC1` (stereo unspecified) [CETIRIZINE] it is 3.71%; for `CC(=O)NS(=O)(=O)c1ccc(N)cc1` [SULFACETAMIDE] it is 1.53%.

On to `Nc1c2c(nc3c1CCC3)CCCC2` [IPIDACRINE], for which the Inhibition worked out at 3.22%. Regarding `O=C([O-])c1cc(=O)c2c(OCC(O)COc3cccc4oc(C(=O)[O-])cc(=O)c34)cccc2o1.[Na+].[Na+]` [CROMOLYN SODIUM], the Inhibition was found to be 2.62%. Take `CN1CCN(CC/C=C2/c3ccccc3Sc3ccc(S(=O)(=O)N(C)C)cc32)CC1` [THIOTHIXENE]: the Inhibition stood at 2.99%. The same measure, in the same setting: under `CC1Cc2ccccc2N1NC(=O)c1ccc(Cl)c(S(N)(=O)=O)c1` (stereo unspecified) [INDAPAMIDE] stands -0.23%; under `Cc1cn([C@H]2C=C[C@@H](CO)O2)c(=O)[nH]c1=O` [STAVUDINE], 2.99%. On the same count and under the same terms, the figure for `CCOC(=O)C1=C(C)NC(C)=C(C(=O)OC)C1c1cccc(Cl)c1Cl` (stereo unspecified) [FELODIPINE] is 1.71%; for `Cc1nc2n(c(=O)c1CCN1CCC(c3noc4cc(F)ccc34)CC1)CCCC2` [RISPERIDONE] it is 0.09%. The same measure, in the same setting: under `CC(C[N+](C)(C)C)OC(N)=O.[Cl-]` (stereo unspecified) [BETHANECHOL CHLORIDE] stands 0.53%. For the compound `NC(=O)N1c2ccccc2CC(=O)c2ccccc21` [OXCARBAZEPINE], the Inhibition was 2.7%. Still for that read-out and setting: under `NC(CO)(CO)CO.O=C(c1ccccc1)c1ccc2n1CCC2C(=O)O` (stereo unspecified) [KETOROLAC TROMETHAMINE] stands -0.08%; under `CCC(CO)NCCNC(CC)CO` (stereo unspecified), 2.36%; under `Cc1ncc([N+](=O)[O-])n1CC(C)O` (stereo unspecified) [SECNIDAZOLE], 1.89%.

Regarding `CN1C(=O)CC[C@H]1c1cccnc1` [COTININE], the Inhibition was determined as 4.46%.

As for `Oc1ccc(/C=C/c2cc(O)cc(O)c2)cc1` [RESVERATROL], the Inhibition stood at 2.92%.
